The nature of test [1]: stimulators of nuclear beta-catenin in C2C12, primary screen, imaging, WNT3A-conditioned medium, mouse C2C12, NPC library (AID 1117326; in the data active means nuclear beta-catenin stimulation mostly above about 4.2%, no sharp cut-off; inactive means mostly below about 10%; further: reference of the scale not given here). The conditions noted are these: stronger effect = higher value.
Test [2] is described as follows: stimulators of insulin release from INS-1E, primary screen, cell-based, 5 mM glucose, NPC library (AID 1117329;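 active means compound raises insulin release from rat beta cells at 5 mM glucose, no numeric limit stated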; further: reference of the scale not given here). The following applies: rat INS-1E insulin secretion, at 10 µM, stronger effect = higher value.
The nature of test [3]: growth inhibition of GSK3B-pretreated HCT116 cells – cell-based, CellTiter-Glo, 0.2 to 20 µM (AID 1117336;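 active means compounds lowering colon cancer cell viability after pretreatment blocking the GSK3B kinase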). The conditions noted are these: HCT116 viability after GSK3B inhibitor, at 20 µM, stronger effect = higher value.
The nature of test [4]: inhibition of endothelial tube formation, primary screen, imaging, VEGF stimulated, CD31 staining, tube area, NPC library (AID 1117340;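 active means compound that reduces growth-factor-driven endothelial tube area in a mixed cell culture, no cutoff stated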). The following applies: VEGF-stimulated ADSC/ECFC co-culture, at 10 µM, stronger effect = higher value.
Test [5] in a line: glucagon-like peptide 1 release enhancers, primary assay, NCI-H716 cell line, NPC library (AID 1117341;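 active means compound raises GLP1 secretion from the human gut endocrine cells, with no numeric limit stated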; further: reference of the scale not given here). The conditions noted are these: NCI-H716 cells, at 10 µM, stronger effect = higher value.
Test [6] can be described thus: HCT116 colon cancer cell growth inhibition, primary screen, CellTiter-Glo luminescence, NPC library (AID 1117342;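 active means compounds that lower survival of HCT116 colon cancer cells in the luminescence readout, no numeric limit stated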). The following applies: at 20 µM (top of the series).
The nature of test [7]: CellTiter-Glo luminescent readout of SW480 viability loss, NPC library primary (AID 1117343;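 active means compounds that lower viability of the colon cancer cells in the luminescence readout, with no numeric limit stated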). The conditions noted are these: CellTiter-Glo luminescence; at 20 µM (top of the series) unless noted.
A short description of test [8]: decreased DLD-1 cellular survival, CellTiter-Glo luminescent readout, NPC compound collection, primary HTS (AID 1117346;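 active means compounds that lower survival of DLD-1 colon cancer cells in the luminescence readout, no cutoff given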). The conditions noted are these: DLD-1 viability, CellTiter-Glo luminescence; at 20 µM (top of the series).
Test [9] relates to Aerobactin synthetase IucA (Klebsiella pneumoniae). In words: IucA aerobactin synthetase inhibitors, biochemical, Tocris library, absorbance (AID 1345561; call rule not given here;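 further: 100% = enzyme without compound and 0% = no enzyme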). The following applies: purified IucA enzyme assay, absorbance (OD) read-out; stronger effect = lower value;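 tested at 8 µM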.
Test [10] is described as follows: sensitizers of A549 cells to miR-34 induction, primary screen, imaging, A549 dox-inducible miR-34, nuclei and caspase counts (AID 1347080). The conditions noted are these: A549 miR-34 inducible, Hoechst nuclei count, 48 h.
The nature of test [11]: viability rescue of complex I mutant cybrids, primary screen, cell-based, galactose medium, ATP luminescence (AID 1645843;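 active means z-score of at least 1.8 in each of two replicates, scored against plate mean and spread of sample wells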;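 further: positive z means more ATP and so rescue of galactose-driven cybrid death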). The conditions noted are these: complex I mutant cybrid cells, 72 h, stronger effect = higher value.
Test [12] is described as follows: growth inhibition of DIPG glioma cells, dose response, cell-based, SU-DIPG-XVII, MIPE5.0, CellTiter-Glo, qHTS (AID 1347060; cut-off not given, nearly all actives have AC50 up to about 26 µM). The conditions noted are these: SU-DIPG-XVII viability, CellTiter-Glo ATP luminescence.
A short description of test [13]: SU-DIPG-XXV glioma cell viability, MIPE5.0 library, qHTS (AID 1347068; cut-off not given, nearly all actives have IC50 up to about 30 µM).
Test [14] can be described thus: survival rescue of mitochondrial mutant cells in low glucose, primary screen, MELAS cybrids, Rieske KO mouse fibroblasts, CellTiter-Glo (AID 1508586;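 active means mean z-score across replicates of 1.96 or higher in either the MELAS or the Rieske mutant cell line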;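 further: z relative to plate mean and SD of compound and empty wells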).
The mark [15] stands for this setting: stronger effect = lower value, cell number ratio, induced over uninduced.
Setting [16] is: measured here: relative caspase fold change +Dox/-Dox.
Where [17] appears, read: measured here: total cells with miR-34 induction, stronger effect = lower value.
The mark [18] stands for this setting: measured here: total cells without miR-34 induction.

Molecules are shown by their SMILES. Where “and” joins values, the source holds several entries; their conditions need not be identical. Equal entries are not always repeated. Inconclusive results are not listed. Where a structure was tested more than once in an assay, its records may differ in their call. Calls of active or inactive are those of the source.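 How the source made its calls, unless noted: active means compounds whose cell count with miR-34 switched on is under 0.7 times the count with it off; inactive means the rest.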

In the case of `COCC(=O)O[C@]1(CCN(C)CCCc2nc3ccccc3[nH]2)CCc2cc(F)ccc2[C@@H]1C(C)C`, the nuclear beta-catenin stimulation in [1] (at 10 µM) is 14.4% (inactive); in test [1] (stimulation, at 2 µM), -2.2%. Besides, the insulin secretion stimulation in test [2] is 3.5% (inactive). Moreover, the viability decrease in [3] is 107% (active). Moreover, the tube area decrease in [4] is 67.6% (active). Also, in test [5], the GLP1 secretion stimulation is 20.1% (active). Further, in test [6], the inhibition of viability was 110% (active). The viability decrease (inhibition) was 130% (active) in [7] and 101% (active) in test [8]. Further, in test [9], the remaining activity was 86.1% (inactive). For the same compound, the fold change in [10] (setting [15]) was 0.582 (active) and 1.03 (inactive); in test [10] (setting [16]) it was 0.681 and 1.08. The cell count in [10] (setting [17]) was 108 and 550; in test [10] (setting [18]), 186 and 534. The z-score in test [11] is -1.29 (inactive) and -0.675 (inactive).

For `CN(C(=O)c1c(O)c2ccccc2n(C)c1=O)c1ccccc1`, the nuclear beta-catenin stimulation in [1] (at 10 µM) is 0.7% (inactive); in test [1] (stimulation, at 2 µM), 0.9%. The insulin secretion stimulation in [2] is 4.4% (inactive). Further, in test [3], the viability decrease is 2.2% (inactive). In addition, the tube area decrease in [4] was -6.9% (inactive). In addition, in test [5], the GLP1 secretion stimulation is 0.6% (inactive). In addition, in test [6], the inhibition of viability was -2.7% (inactive). The viability decrease (inhibition) in test [7] is 1.1% (inactive); in [8], -45.2% (inactive). Also, the remaining activity in test [9] is 121% (inactive). The call in test [12] and in test [13] was inactive. Also, the fold change in test [10] (setting [15]) is 0.967 (inactive); in [10] (setting [16]), 0.749. Also, the cell count is 8780 in test [10] (setting [17]) and 9070 in test [10] (setting [18]). Besides, in [11], the z-score is -0.335 (inactive).

As to `Cc1ccc(=O)n(-c2ccccc2)c1`, the nuclear beta-catenin stimulation in test [1] (at 10 µM) is 2.8% (inactive); in [1] (stimulation, at 2 µM), 0.6%. Besides, the insulin secretion stimulation in [2] is -1.2% (inactive). The viability decrease in test [3] was -0.3% (inactive). Also, the tube area decrease in test [4] was 13.3% (inactive). In addition, in test [5], the GLP1 secretion stimulation was -2% (inactive). The inhibition of viability in test [6] was -4.6% (inactive). Further, the figures for the viability decrease (inhibition) in [7] and in test [8] were 39.2% (inactive) and 12.8% (inactive), respectively. The remaining activity in test [9] is 120% (inactive). Besides, the fold change in test [10] (setting [15]) was 1.05 (inactive) and 0.91 (inactive) and 0.937 (inactive); in test [10] (setting [16]), 1.33 and 1.82 and 0.797. The cell count is 11000 and 8480 and 9430 in [10] (setting [17]); 10500 and 9310 and 10100 in test [10] (setting [18]). Also, the z-score in [14] (MELAS cybrid survival, CellTiter-Glo 48 h, stronger effect = higher value) is -0.113 (inactive); in test [14] (Rieske KO mouse fibroblast survival, CellTiter-Glo 72 h), -0.414; in test [11] it was 0.38 (inactive) and -0.08 (inactive).

Regarding `NCCNC(=O)c1ccc(Cl)cn1`, the nuclear beta-catenin stimulation in test [1] (at 10 µM) is 1.5% (inactive); in [1] (stimulation, at 2 µM), 0.2%. Further, in test [2], the insulin secretion stimulation was -1.7% (inactive). Further, in [3], the viability decrease was -5.05% (inactive). Also, the tube area decrease in test [4] is -14.8% (inactive). Also, the GLP1 secretion stimulation in [5] was -1.7% (inactive). The inhibition of viability in test [6] is -6.5% (inactive). In addition, the viability decrease (inhibition) in [7] is 16.3% (inactive); in test [8], -10.3% (inactive). The remaining activity in [9] was 98% (inactive). Also, the fold change in test [10] (setting [15]) was 0.873 (inactive); in [10] (setting [16]), 1.55. Also, the cell count in test [10] (setting [17]) was 8230; in [10] (setting [18]), 9430. In addition, the z-score in [11] was 0.045 (inactive).

As for `OCC(CO)N[C@H]1C[C@](O)(CO)[C@@H](O)[C@H](O)[C@H]1O`, the nuclear beta-catenin stimulation in test [1] (at 10 µM) was 3.1% (inactive); in test [1] (stimulation, at 2 µM), 5.1%. The insulin secretion stimulation in [2] is -1.5% (inactive). Further, the viability decrease in test [3] is -12.8% (inactive). Moreover, the tube area decrease in test [4] is 7.6% (inactive). For the same compound, the GLP1 secretion stimulation in test [5] is 1.9% (inactive). Moreover, in test [6], the inhibition of viability is 5.5% (inactive). In addition, the viability decrease (inhibition) in test [7] was 27.3% (inactive); in test [8], 1.55% (inactive). Also, the remaining activity in [9] is 123% (inactive). For the same compound, the fold change in test [10] (setting [15]) was 0.876 (inactive); in test [10] (setting [16]), 1.87. The cell count in [10] (setting [17]) turned out to be 8920; in [10] (setting [18]) it was 10200. The z-score in test [11] is 0.245 (inactive).

The values above are taken from PubChem BioAssay.
